Laboratory results as given in PubChem BioAssay (EPA / NIEHS).
Active and inactive are the calls of the source. Rule for the calls: active = hit-call score of the fitted dose curve at least 0.9, where 1 is the maximum; inactive = score below 0.9.

Experiments:
[1] = APR_HepG2_CellLoss_72hr: Apredica 72-hour HepG2 Assay for Cell Loss (AID 2282915); conditions: high-content imaging
Method in brief: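 Cell number comes from Hoechst 33342-labelled nuclei, imaged at 20x after 3.7% formaldehyde fixation. Dosing was 0.39–200 uM, ten concentrations in duplicate, 0.5% DMSO final, for 72 h. Bidirectional fit relative to DMSO baseline.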

[2] = APR_HepG2_P-H2AX_72hr: Apredica 72-hour HepG2 Assay for H2AX Phosphorylation (AID 2282916); conditions: imaging, actives raise or lower the signal;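 note: phospho-histone H2A.x immunostain intensity per cell marking DNA damage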
Method in brief: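 Following 72 hr treatment with 0.39–200 uM compound, HepG2 cells were formaldehyde-fixed, permeabilized and stained for phospho-H2A.x; signal was measured by high-content imaging and fitted bidirectionally against DMSO controls.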

[3] = APR_HepG2_MitoMembPot_72hr: Apredica 72-hour HepG2 Assay for Mitochondrial Membrane Potential (AID 2282917); conditions: imaging, actives raise or lower the signal
Method in brief: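 Membrane potential read by MitoTracker Red CMXRos (250 nM, 30 min, pre-fixation) fluorescence imaging of HepG2 after 72 hr exposure. Ten concentrations, 0.39–200 uM, duplicate wells, 0.5% DMSO; fitted in both directions against DMSO baseline.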

[4] = APR_HepG2_MicrotubuleCSK_72hr: Apredica 72-hour HepG2 Assay for Microtubule CSK Stabilty (AID 2282919); conditions: HepG2 microtubule cytoskeleton, high-content imaging, actives raise or lower the signal
Method in brief: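 Read-out is tubulin fluorescence intensity from high-content imaging of HepG2 cells, with nuclei identified by Hoechst 33342. Treatment lasts 72 h at 0.39–200 uM, and curves are fitted bidirectionally against the DMSO negative control.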

[5] = APR_HepG2_P-H2AX_24hr: Apredica 24-hour HepG2 Assay for H2AX Phosphorylation (AID 2282920); conditions: high-content imaging, actives raise or lower the signal
Method in brief: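 HepG2 cells dosed 24 h at 0.39–200 uM (10 points, duplicate, 0.5% DMSO final). Formaldehyde-fixed and permeabilized, then immunostained for phospho-H2A.x with Hoechst. Fluorescence quantified by high-content imaging, fitted bidirectionally versus DMSO.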

[6] = APR_HepG2_StressKinase_72hr: Apredica 72-hour HepG2 Assay for Stress Kinase (AID 2282921); conditions: HepG2 stress kinase (phospho-c-Jun) imaging, actives raise or lower the signal
Method in brief: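 Fluorescence intensity of Cy3-tagged anti-phospho-c-Jun antibody, quantified per cell from Hoechst-defined nuclei across six images per well, served as the read-out following 72 h exposure (0.39–200 uM, 0.5% v/v DMSO).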

[7] = APR_HepG2_p53Act_72hr: Apredica 72-hour HepG2 Assay for p53 Activation (AID 2282923); conditions: high-content imaging, actives raise or lower the signal;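 note: average cellular p53 protein immunofluorescence intensity in HepG2 cells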
Method in brief: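 HepG2 monolayers receive test compounds in duplicate at ten concentrations (0.39 through 200 uM) for 72 hr. They are then formaldehyde-fixed, antibody-labelled for p53, Hoechst-stained and imaged, with activity fitted bidirectionally versus DMSO.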

[8] = APR_HepG2_NuclearSize_72hr: Apredica 72-hour HepG2 Assay for Nuclear Size (AID 2282925); conditions: high-content imaging, actives raise or lower the signal
Method in brief: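 HepG2; cpd 0.39–200 uM, 10 conc, duplicate; 72 h; DMSO 0.5% v/v; fix 3.7% formaldehyde 30 min RT; Triton permeabilization; Hoechst 2 ug/mL; HCS imaging 20x; nuclear diameter; gain/loss fit vs DMSO.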

[9] = ATG_CRE_CIS: Attagene CIS-FACTORIAL HepG2 Assay for human cAMP Responsive Element (CRE) binding protein 3 (AID 2282926); conditions: HepG2 CRE cis-reporter, Attagene multiplexed mRNA; actives raise or lower the signal
Method in brief: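 HepG2 cells transiently transfected with cis-element-driven multiple reporter transcription units; CRE reporter mRNA measured 24 h after dosing by RT-PCR, 6-FAM labelling, HpaI digestion and capillary electrophoresis. Bidirectional fit versus DMSO baseline.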

[10] = target: CCAAT/enhancer-binding protein beta (Homo sapiens) (UniProt P17676); test: ATG_C_EBP_CIS: Attagene CIS-FACTORIAL HepG2 Assay for human CCAAT/Enhancer Binding Protein (C/EBP) beta (AID 2282927); conditions: HepG2 Attagene cis-factorial transcription factor reporter; actives raise or lower the signal
Chain of CCAAT/enhancer-binding protein beta (Homo sapiens) (P17676 whole entry, looked up, the tested form may be a part): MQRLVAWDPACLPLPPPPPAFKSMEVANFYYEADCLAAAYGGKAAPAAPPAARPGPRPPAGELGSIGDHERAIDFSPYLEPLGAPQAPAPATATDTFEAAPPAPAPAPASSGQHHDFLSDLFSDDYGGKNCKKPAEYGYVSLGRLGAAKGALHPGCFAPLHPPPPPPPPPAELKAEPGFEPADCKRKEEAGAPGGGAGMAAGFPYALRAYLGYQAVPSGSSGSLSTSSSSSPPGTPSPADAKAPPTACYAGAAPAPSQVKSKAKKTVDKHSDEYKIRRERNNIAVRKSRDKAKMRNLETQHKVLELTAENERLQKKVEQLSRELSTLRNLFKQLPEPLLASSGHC
Method in brief: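 Endogenous C/EBPb-driven reporter transcripts measured in transfected human HepG2 cells at 24 h via RT-PCR and capillary electrophoresis of labelled fragments. Activity fitted in both directions relative to DMSO baseline.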

[11] = ATG_CMV_CIS: Attagene CIS-FACTORIAL HepG2 Assay for human CMV (Internal Marker) (AID 2282928); conditions: HepG2 CMV promoter reporter, transcription factor profiling; actives raise or lower the signal;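 note: endpoint acts as a background internal control marker rather than a target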
Method in brief: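 Endogenous transcription factor activity read in HepG2 via transfected cis-promoter reporter units. After 24 h dosing, reporter mRNA measured by RT-PCR/capillary electrophoresis; gain or loss of signal fit relative to DMSO.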

[12] = ATG_DR4_LXR_CIS: Attagene CIS-FACTORIAL HepG2 Assay for human Liver X Receptor (LXR), DR4 submotif (AID 2282929); conditions: HepG2 Attagene DR4 cis-reporter, mRNA transcription; actives raise or lower the signal
Method in brief: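 The endpoint is DR4-element-driven reporter transcripts after 24 h chemical exposure of transfected HepG2 cells. These were measured via RT-PCR and capillary electrophoresis, and gain or loss of signal was fitted relative to DMSO controls.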

[13] = ATG_AP_1_CIS: Attagene CIS-FACTORIAL HepG2 Assay for human Activator Protein 1 (AP-1) (AID 2282931); conditions: HepG2 Attagene cis-factorial AP-1 reporter mRNA; actives raise or lower the signal
Method in brief: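 Readout is reporter transcript level from endogenous transcription factor activity, quantified by RT-PCR with fluorescent primer extension and capillary electrophoresis. Transiently transfected HepG2 cells, 24 h exposure. Curves fitted both directions versus DMSO.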

[14] = ATG_AP_2_CIS: Attagene CIS-FACTORIAL HepG2 Assay for human Activator Protein 2 (AP-2) (AID 2282932); conditions: HepG2 AP-2 cis-reporter, Attagene transcription factor profiling; actives raise or lower the signal
Method in brief: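 Step one: transient transfection of HepG2 with reporter transcription units. Step two: 24 h chemical exposure. Step three: RNA extraction, RT-PCR, labelled fragment analysis by capillary electrophoresis; DMSO serves as baseline.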

[15] = ATG_BRE_CIS: Attagene CIS-FACTORIAL HepG2 Assay for human Bone Morphogenetic Protein (BMP) Response Element (BRE) (AID 2282933); conditions: HepG2 BMP response element reporter, Attagene transcription factor profiling; actives raise or lower the signal
Method in brief: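 HepG2 cells transiently transfected with CIS reporter units (endogenous TF activity, BMP response element), dosed 24 h. Reporter mRNA quantified by RT-PCR, fluorescent labelling and capillary electrophoresis; bidirectional fit vs DMSO baseline.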

[16] = target: Retinoic acid receptor alpha (Homo sapiens) (UniProt P10276); test: ATG_DR5_RAR_CIS: Attagene CIS-FACTORIAL HepG2 Assay for human Retinoic Acid Receptor Alpha (RARE), DR5 submotif (AID 2282934); conditions: HepG2 Attagene cis-factorial RARE DR5 reporter, mRNA; actives raise or lower the signal
Chain of Retinoic acid receptor alpha (Homo sapiens) (P10276 whole entry, looked up): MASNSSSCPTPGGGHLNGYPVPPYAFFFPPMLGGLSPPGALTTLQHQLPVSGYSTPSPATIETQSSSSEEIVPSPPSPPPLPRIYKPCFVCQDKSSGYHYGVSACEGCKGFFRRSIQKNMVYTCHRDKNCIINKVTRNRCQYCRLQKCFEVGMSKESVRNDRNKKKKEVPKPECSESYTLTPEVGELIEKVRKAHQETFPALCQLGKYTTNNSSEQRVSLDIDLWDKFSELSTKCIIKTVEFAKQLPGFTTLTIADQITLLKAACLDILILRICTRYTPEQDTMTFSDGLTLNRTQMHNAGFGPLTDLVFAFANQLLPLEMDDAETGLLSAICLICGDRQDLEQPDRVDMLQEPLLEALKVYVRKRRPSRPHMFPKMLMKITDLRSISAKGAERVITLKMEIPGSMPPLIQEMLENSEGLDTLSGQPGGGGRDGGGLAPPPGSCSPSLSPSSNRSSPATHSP
Method in brief: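 Reporter transcripts from a DR5-regulated unit, measured via RT-PCR plus capillary electrophoresis, reflect endogenous RAR activity in transiently transfected human HepG2 liver cells. Exposure lasted 24 h; gain or loss of signal scored against DMSO.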

[17] = target: Aryl hydrocarbon receptor (Homo sapiens) (UniProt P35869); test: ATG_Ahr_CIS: Attagene CIS-FACTORIAL HepG2 Assay for human Aryl Hydrocarbon Receptor (Ahr) (AID 2282930); conditions: HepG2 AhR cis-factorial reporter transcription; actives raise or lower the signal
Chain of Aryl hydrocarbon receptor (Homo sapiens) (P35869 whole entry, looked up): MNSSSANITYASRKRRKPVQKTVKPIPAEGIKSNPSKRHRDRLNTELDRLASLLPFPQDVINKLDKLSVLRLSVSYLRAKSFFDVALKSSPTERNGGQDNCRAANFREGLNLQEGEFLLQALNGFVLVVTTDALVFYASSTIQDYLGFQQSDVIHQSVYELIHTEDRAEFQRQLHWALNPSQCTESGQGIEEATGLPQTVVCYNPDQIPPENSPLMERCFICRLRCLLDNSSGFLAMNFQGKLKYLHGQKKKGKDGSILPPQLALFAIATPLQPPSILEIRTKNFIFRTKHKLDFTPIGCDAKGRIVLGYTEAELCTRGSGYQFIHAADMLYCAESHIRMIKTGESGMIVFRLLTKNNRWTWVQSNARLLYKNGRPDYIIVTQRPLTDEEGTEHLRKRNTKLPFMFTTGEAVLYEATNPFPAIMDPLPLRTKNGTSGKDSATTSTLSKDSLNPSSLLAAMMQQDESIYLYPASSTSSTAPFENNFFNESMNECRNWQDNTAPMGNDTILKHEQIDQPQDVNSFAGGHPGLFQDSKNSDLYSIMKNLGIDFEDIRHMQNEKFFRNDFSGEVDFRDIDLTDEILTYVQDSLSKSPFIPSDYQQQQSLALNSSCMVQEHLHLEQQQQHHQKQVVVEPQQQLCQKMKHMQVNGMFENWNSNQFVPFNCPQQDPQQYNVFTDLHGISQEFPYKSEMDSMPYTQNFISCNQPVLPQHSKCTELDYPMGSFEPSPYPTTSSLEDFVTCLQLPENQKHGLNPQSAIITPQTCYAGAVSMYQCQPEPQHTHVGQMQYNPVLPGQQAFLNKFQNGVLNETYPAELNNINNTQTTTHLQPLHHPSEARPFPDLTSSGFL
Method in brief: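 Reporter mRNA levels, quantified by RT-PCR and fluorescent capillary electrophoresis, reflect endogenous AhR transcriptional activity in HepG2 cells carrying transfected cis-promoter reporter constructs. Readout at 24 h post-dose; gain or loss fitted against DMSO baseline.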

[18] = APR_HepG2_StressKinase_24hr: Apredica 24-hour HepG2 Assay for Stress Kinase (AID 2282922); conditions: HepG2 stress kinase (phospho-c-Jun) imaging, actives raise or lower the signal
Method in brief: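 HepG2, 24 hr dosing, 0.39–200 uM in duplicate, 0.5% DMSO; formaldehyde fix (3.7%), 0.5% Triton X-100; anti-phospho-c-Jun + Cy3 secondary, Hoechst counterstain; ArrayScan imaging; bidirectional curve fit vs DMSO baseline.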

Measured: outcome

CCOC(=O)c1ccccc1C(=O)OCC
inactive: [1] | [2] | [3] | [4] | [5] | [6] | [7] | [8] | [9] | [10] | [11] | [12] | [13] | [14] | [15] | [16]

CC(Cc1ccc(OCC(=O)O)cc1)NCC(O)c1csc(C(F)(F)F)n1 (stereo not given)
inactive: [1] | [2] | [3] | [4] | [5] | [6] | [7] | [8] | [9] | [10] | [11] | [12] | [17] | [13] | [14] | [15]

Cc1cccc(N)c1
inactive: [1] | [2] | [3] | [4] | [5] | [6] | [7] | [8] | [9] | [10] | [11] | [12] | [17] | [13] | [14] | [15]

[N-]=[N+]=[N-]
inactive: [1] | [2] | [3] | [4] | [5] | [6] | [7] | [8] | [9] | [10] | [11] | [12] | [13] | [14] | [15]

ClC(Cl)c1ccccc1
inactive: [1] | [2] | [3] | [4] | [5] | [6] | [8] | [9] | [10] | [11] | [12] | [17] | [13] | [14] | [15] | [16]

Cc1ccc([N+](=O)[O-])cc1C
inactive: [1] | [2] | [3] | [4] | [5] | [6] | [8] | [9] | [10] | [11] | [12] | [13] | [14] | [15] | [16]

CC(Cl)(Cl)C(=O)O
inactive: [1] | [2] | [3] | [4] | [5] | [6] | [18] | [8] | [9] | [10] | [11] | [12] | [13] | [14] | [15]

CCNc1nc(Cl)nc(NC(C)(C)C)n1
inactive: [1] | [2] | [3] | [4] | [5] | [6] | [8] | [9] | [10] | [11] | [12] | [17] | [13] | [14] | [15] | [16]
